Inhibition data for 116 compounds are collected here from PubChem BioAssay AID488890 (Southern Research Specialized Biocontainment Screening …, 2010).

Hit rate of the full screen: of about 320,000 compounds, about 1,300 (0.41%) were called active. Roughly 3% stayed inconclusive and do not appear here. The rule behind the calls is not given here. Not all results are given here. Measured potencies and affinities stand elsewhere.

By inhibition is commonly meant the change of the read-out against control, counted positive when it falls.

This test in a line: growth inhibition of non-replicating M. tuberculosis (AID 488890).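 Note: plate controls were DMSO cells for no effect and high antibiotic wells for full effect.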 Particulars: Mycobacterium tuberculosis non-replicating, at 25 µM, stronger effect = higher value.
In the case of `O=C(CC1CCCCC1)NCc1ccccc1Cl`, the inhibition came out at 33%. The result for `O=C(NCc1cccs1)C1CC1` reads -9.67%. Consider `O=C(NCc1cccs1)C12CC3CC(CC(C3)C1)C2`, for which the inhibition stood at 26.9%.

With `O=C(NCCCCNC(=O)c1cccs1)c1cccs1`, the inhibition was -0.35%. Turning to `O=C(NCCCNC(=O)c1cccs1)c1cccs1`, the inhibition is -16.1%.

As to `O=C(CCCCC(=O)NCc1cccs1)NCc1cccs1`, the inhibition came out at 1.23%. The result for `O=C(CC1CCCCC1)NCc1ccc(Cl)cc1` reads 11%; that for `O=C(NCc1cccs1)C1CCCCC1`, 54%; that for `COc1ccc(C(CNC(=O)c2ccccc2SC)N(C)C)cc1` (stereo unspecified), -4.14%. Take `CCCCN(C(=O)CSc1nnc(-c2ccccc2)n1C)c1c(N)n(Cc2ccccc2)c(=O)[nH]c1=O`: the inhibition was found to be 8.96%. Turning to `Cc1nc2sc(C)c(C)c2c(=O)[nH]1`, the inhibition is 3.35%. As for `COc1cc(CN2CCNCC2)cc(OC)c1OC`, the inhibition is -14.6%. Turning to `COC(=O)c1ccc(NC(=O)COc2ccc(S(=O)(=O)NC(C)(C)C)cc2)cc1`, the inhibition is -11.9%.

Regarding `CC(NC(=O)CN1C(=O)NC2(CCc3ccccc32)C1=O)c1ccccc1` (stereo unspecified), the inhibition came to 15.4%.

Turning to `CNNC(=S)Nc1ccc(Cl)cc1`, the inhibition was -0.3%. For `Cc1nnc(NC(=O)CSc2n[nH]c(-c3ccccc3C)n2)s1`, the inhibition was determined as 5.17%. In the case of `CC(=O)Nc1cccc(NC(=O)c2ccc(Br)cc2)c1`, the inhibition was -8.54%. As for `CC(=O)/C(=N/Nc1ccccc1C)N1CCOCC1`, the inhibition turned out to be 9.51%. With `O=C(CC1CCCCC1)NCc1ccccn1`, the inhibition turned out to be 69.6%. Regarding `O=C(O)CCC(=O)Nc1ccc(Br)cn1`, the inhibition was -12.1%. `O=C(CCC1CCCCC1)NCc1ccncc1`: the inhibition was found to be 29%. In the case of `O=C(CCC1CCCC1)Nc1ccc([N+](=O)[O-])cn1` it was 67.7%; in that of `O=C(CCC1CCCCC1)NCc1ccccn1`, 79.4%. As to `O=C(CC1CCCCC1)NCc1ccc(F)cc1`, the inhibition is 55.7%. In the case of `O=C(CN1C(=O)NC2(CCCc3ccccc32)C1=O)N1CCCCC1` (stereo unspecified), the inhibition is 6.72%. As to `Nc1ccc(Br)cc1C(=O)c1ccccc1`, the inhibition was 53.2%.

Regarding `CCN(CC(=O)Nc1c(F)cccc1F)C(=O)CCCc1c[nH]c2ccccc12`, the inhibition is -0.99%.

As to `COc1cc(C(=O)OCC2CC(c3ccccc3)=NO2)cc(OC)c1OC` (stereo unspecified), the inhibition worked out at 3.53%. With `CCOC(=O)c1cc(-c2ccccc2)n(CC2CC(c3ccc(OC)cc3)=NO2)n1` (stereo unspecified), the inhibition was 0.81%. `Cc1oc(=O)c(NC(=O)c2ccccc2)cc1C(N)=O`: the inhibition is -8.22%. In the case of `CC(=O)c1cc(NC(=O)c2ccccc2)c(=O)oc1C`, the inhibition was 54.9%. `N/C(=N\OC(=O)c1ccc2ccccc2c1)c1ccccn1`: the inhibition is 15.8%. The result for `COc1cccc(NC(=O)C(C)N2C(=O)c3ccccc3S2(=O)=O)c1` (stereo unspecified) reads -2.17%; that for `COc1ccc(-c2c([C@H]3[C@H]4C=CC[C@@H](C)[C@@H]4C(=O)N3Cc3ccccc3)ccc3ccccc23)cc1OC`, 60.8%; that for `COc1ccc(/C=N/Nc2cc(C)nc(N)n2)cc1`, 27.6%. Turning to `Cc1cc(N/N=C/c2ccc(F)cc2)nc(NCc2ccccc2)n1`, the inhibition is 60.8%. Consider `COc1ccc(/C=N/Nc2cc(C)nc(N3CCOCC3)n2)cc1`, for which the inhibition was -21.2%. For the compound `Cc1ccc(/C=N/Nc2cc(C)nc(N3CCOCC3)n2)cc1`, the inhibition was 5.46%. Turning to `O=C(O)CC(NC(=O)c1cccc(F)c1)c1ccc(OC2CCCC2)cc1` (stereo unspecified), the inhibition is -8.15%. In the case of `CCCCC(=O)Nc1ccc(C(=O)c2ccccc2)cc1`, the inhibition was -5.55%. As for `CCn1cc(CNC(=S)Nc2cccc(Cl)c2C)cn1`, the inhibition was 72.5%. For the compound `C/C=C\C(=O)Nc1cccc(C2=NOC3(C2)C[C@@H](C(N)=O)N(C(=O)C2(C)CC2)C3)c1` (stereo partly specified), the inhibition worked out at 2.93%.

Turning to `CC(=O)Nc1ccc(NC(=O)CN(C)S(=O)(=O)c2ccc3nc(C)sc3c2)cc1`, the inhibition was 6.18%. As for `CCC(=O)Nc1nc2c(OC)ccc(C)c2s1`, the inhibition was -15%. Consider `COc1ccc(OC)c2sc(NC(=O)CCSc3ccccc3)nc12`, for which the inhibition was found to be 14.7%. The result for `COc1ccc(CNC(=O)C(=O)NCC2OCCN2S(=O)(=O)c2ccc3c(c2)OCCO3)cc1` (stereo unspecified) reads -1.2%. On to `CCOc1ccc(NC(=O)CCNS(=O)(=O)c2ccc3c(c2)CC(C)N3C(C)=O)cc1` (stereo unspecified), for which the inhibition was -1.02%.

Turning to `CCOC(=O)C1CCN(Cc2ccc(OCc3ccccc3)c(OC)c2)CC1`, the inhibition came out at 6.11%. The result for `O=C1NN(c2ccccc2)C(=O)/C1=C/c1ccc(-c2ccc(C(=O)O)cc2)o1` reads 37.2%; that for `CCN1C(=O)N/C(=C/c2ccc(Sc3ccc(C)cc3)o2)C1=O`, 39.1%. In the case of `CC1=CN2C(=N)/C(=C/c3ccc(Sc4ccc(C)cc4)o3)C(=O)N=C2S1` it was -10.5%. With `Cc1ccc(N2NC(=O)/C(=C/c3ccc(-c4ccc(Cl)c(C(=O)O)c4)o3)C2=O)cc1`, the inhibition is 26.2%. On to `CC(C)C(C)NC(=O)COc1ccc(-c2ccccc2)cc1` (stereo unspecified), for which the inhibition was -4.32%.

As to `CCN(CC)C(=O)COc1ccc(-c2ccccc2)cc1`, the inhibition is 37.2%.

On to `CC(NC(=O)COc1ccc(Br)cc1)C1CCCO1` (stereo unspecified), for which the inhibition is 0.437%.

In the case of `COc1ccc(CCC(=O)NC(C)C2CCCO2)cc1` (stereo unspecified), the inhibition is -3.51%. For the compound `CCC(CC)n1[nH]c(=O)c2c(C)cc(C)nc21`, the inhibition was -4.61%.

For the compound `CCCc1nc(SCC(=O)NC2CC2)c2c(C)c(C)sc2n1`, the inhibition turned out to be 6%. In the case of `CC[C@@]12C(=O)N(c3cccc(Br)c3)C(=O)N1[C@H](c1cccc(C)c1)[C@@H]1C(=O)N(Cc3ccccc3)C(=O)[C@@H]12`, the inhibition was 23.5%. In the case of `O=C(c1ncc[nH]1)c1cccs1`, the inhibition is -0.79%.

Regarding `CCOC(=O)C1CCCN(Cc2ccccc2Cl)C1` (stereo unspecified), the inhibition was 21.6%. As for `CC(NCc1ccc(Cl)cc1)C(O)c1ccccc1` (stereo unspecified), the inhibition was 12.6%. With `CC(NCc1cccc(OCc2ccccc2)c1)C(O)c1ccccc1` (stereo unspecified), the inhibition worked out at 63.5%. With `Cn1c(Cc2ccccc2)nnc1SCc1ccc(C(=O)O)cc1`, the inhibition was -12%. `COn1c2c(c3c4no[n+]([O-])c4ccc31)CCCC2`: the inhibition was -5.21%. As to `CCOC(=O)c1c(C)n(OC)c2ccc3c(no[n+]3[O-])c12`, the inhibition is -0.23%. Turning to `CCCCC(=O)Nc1c2c(nn1-c1cccc(C)c1C)CS(=O)(=O)C2`, the inhibition is -2.3%. As for `COc1cc(C(=O)NCc2ccccn2)ccc1OCc1c(C)noc1C`, the inhibition was -3.19%.

Regarding `C=CCN1C(=O)C2(OCCCO2)c2ccccc21`, the inhibition is 11.8%.

As for `O=C1N(CCCCN2C(=O)C3(OCCO3)c3ccccc32)c2ccccc2C12OCCO2`, the inhibition is 5.68%. As for `C=CCN1C(=O)C2(NC(=O)c3ccccc3N2)c2ccccc21` (stereo unspecified), the inhibition is -5.15%.

With `O=C1N(CCCN2C(=O)C3(OCCO3)c3ccccc32)c2ccccc2C12OCCO2`, the inhibition came out at 0.91%. The result for `COc1ccccc1C(=O)N1CCN(C2CCN(Cc3ccccc3)CC2)CC1` reads -21.9%; that for `COc1ccc(OC(C)C(=O)NC(C)c2ccccc2)cc1` (stereo unspecified), -7.62%; that for `O=C1CCCC(O)=C1C=Nc1ccc(O)cc1`, 17.3%. Take `O=C1CCCC(O)=C1C=Nc1cccc(C(F)(F)F)c1`: the inhibition was -1.35%. On to `CC(C)CN(C(=O)COC(=O)c1ccccn1)c1c(N)n(Cc2ccccc2)c(=O)[nH]c1=O`, for which the inhibition is -2.29%. As for `C=CCOc1ccc(C2CC(C)=NN2c2ccccc2)cc1` (stereo unspecified), the inhibition came out at 35.9%. As for `CCOC(=O)C1=NN(c2ccccc2)C(c2ccccc2)CC1=O` (stereo unspecified), the inhibition was found to be 12.4%. As for `Cc1ccc(C)c(S(=O)(=O)N2CCN(C(=O)CCC(=O)NCc3ccc(Cl)cc3)CC2)c1`, the inhibition stood at 6.7%.

For `NC(=O)c1ccc(NC(=O)COC(=O)C2CC(=O)N(Cc3ccccc3)C2)cc1` (stereo unspecified), the inhibition was -1.36%. The result for `Cc1nn2c(NCCCN(C)C)c3c(nc2c1-c1ccccc1)CCCC3` reads 73.4%; that for `Cc1nn2c(NCCCN(C)C)c3c(nc2c1-c1ccccc1)CCC3`, -10.7%; that for `CCO/C=C1/C(=O)N(C(C)=O)c2ccccc21`, -5.81%.

`Cc1ccc(-c2nnc(-c3ccccc3Br)o2)cc1`: the inhibition was 78.7%. In the case of `Fc1ccc(-c2nnc(-c3ccc(Cl)cc3)o2)cc1`, the inhibition was 72.1%. As for `CN(C)c1ccc(-c2nnc(-c3cccs3)o2)cc1`, the inhibition was 48.7%. Turning to `COc1ccccc1-c1nnc(-c2ccc(N3CCOCC3)cc2)o1`, the inhibition amounted to 18.5%.

With `c1ccc(-c2nnc(-c3ccccc3)o2)cc1`, the inhibition stood at 66.5%.

`COc1ccc(-c2nnc(-c3cccs3)o2)cc1OC`: the inhibition came out at 60.7%. In the case of `Cc1cccc(-c2nnc(-c3ccccc3)o2)c1`, the inhibition is 79.9%. The result for `COc1ccc(-c2nnc(-c3ccc(F)cc3)o2)cc1` reads 76.7%. The result for `Cc1cc(=O)oc2ccc(OC(C)C(=O)O)cc12` (stereo unspecified) reads -4.21%. In the case of `Cn1cc(C(=O)C(=O)N2CCCC2)c2ccccc21` it was -3.83%; in that of `CC(=O)Nc1ccc(Nc2nc(C)c([N+](=O)[O-])c(N(C)c3ccccc3)n2)cc1`, 71.5%.

For the compound `Cc1nc(N/N=C/c2ccccc2)nc(N(C)c2ccccc2)c1[N+](=O)[O-]`, the inhibition was -0.99%. As to `CC(=O)c1cccc(OCc2cc(C(=O)NCc3nc(C)c(C)s3)no2)c1`, the inhibition is -3.04%. In the case of `COc1ccc(NC(=O)COc2ccc(C(=O)NCc3cccnc3)cc2OC)cc1`, the inhibition worked out at 10.8%. For the compound `O=C(O)c1c2c(nc3ccccc13)-c1ccccc1CC2`, the inhibition is -7.78%. In the case of `O=C(OCC(=O)N1CCN(c2ccccc2)CC1)c1ccc(Cl)nc1`, the inhibition turned out to be 60.4%. `O=C(OCC(=O)N1CCCC1)c1cnc(Cl)c(Cl)c1`: the inhibition amounted to 7.3%. Turning to `O=C(OCC(=O)N1CCN(c2ccccc2)CC1)c1ccccn1`, the inhibition is -2.7%. In the case of `O=C(OCC(=O)N1CCCCC1)c1ccc2ccccc2n1` it was 50%; in that of `Clc1ccc(N2CCN(c3ccnc(Cl)n3)CC2)cc1`, 53%. With `COCCCNC(=O)c1c(N)n(-c2ccc3c(c2)OCO3)c2nc3ccccc3nc12`, the inhibition is -12.5%. With `O=C(NC1CCCCC1)c1cc(-c2ccc(Cl)cc2)on1`, the inhibition was -0.38%. Turning to `O=C(Nc1ccccc1)c1cccc2c(Br)cccc12`, the inhibition is -8.76%.

Consider `CCc1ccc(/C(C)=N/NC(=O)c2ccccn2)cc1`, for which the inhibition is 27%.

In the case of `Cc1ccc(N=CC2=C(O)CC(c3ccccc3Cl)CC2=O)cc1` (stereo unspecified), the inhibition amounted to 2.23%.

Regarding `O=C(Nc1ccc(Br)cc1F)c1sccc1-n1cccc1`, the inhibition turned out to be 0.35%. The result for `COc1ccccc1C(=O)Nc1c2c(nn1-c1ccc([N+](=O)[O-])cc1)CS(=O)(=O)C2` reads -26.7%; that for `CC(=O)Oc1ccc([C@@H]2COc3c(ccc4c3C=CC(C)(C)O4)C2)c(OC(C)=O)c1`, -2.73%. In the case of `CC(=O)Nc1ccc(OCCOc2ccc(/C=C3/C(=N)N4C=CSC4=NC3=O)cc2)cc1`, the inhibition came out at 2.76%. The result for `COc1cc(/C=C2\C(=N)N3N=CSC3=NC2=O)cc(Br)c1OC(=O)c1ccco1` reads -3.1%; that for `CC1=CC2=NC(=O)/C(=C/c3cccs3)C(=N)N2O1`, -5.09%. Take `COc1cc(/C=C2/C(=N)N3OC(C)=CC3=NC2=O)ccc1OCCOc1ccc(C)cc1`: the inhibition is -6.61%.
